# An excerpt weighted towards active compounds, which were near 4% of everything screened.
# Beta cell apopt – inhibitors of cytokine-induced beta cell apoptosis, primary screen, luminescence | INS-1E cytokine-induced death, ATP luminescence, 48 h; percent of positive-control rescue, neutral wells zero | actives 0.8% (n = 300,000) | protection from apoptosis, % (concentration not given with the values);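 active means Every replicate reaches about 75%, or at least half do and their mean reaches it too, limit read from the data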;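 further: higher means more ATP so stronger rescue from cytokine killing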
# Gli-Sufu block – Gli-Sufu pathway antagonists, primary screen, luciferase luminescence, Sufu-KO-LIGHT cells, uHTS | actives 0.74% (n = 340,000) | inhibition, % at 5 µM | Sufu-KO-LIGHT fibroblasts, Gli luciferase reporter luminescence;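 active means inhibition above about 55%, limit read from the data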
# Mdm2-MdmX inh – inhibitors of human Mdm2-MdmX association, primary screen, cell-based, luminescence, split luciferase, SaOS-2, uHTS | AID 485346, 2010 | actives 3% (n = 330,000) | SaOS-2 split-luciferase Mdm2/MdmX complementation | inhibition, % at 8 µM;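 active means inhibition of at least 50% at 8 µM in the primary screen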
# 697 NFkB inh – inhibitors of PMA/ionomycin-induced NF-kB reporter, 697 cells, primary screen, B-cell NF-kB inhibitor project, cell-based, luminescence, uHTS; inhibition, % at 4 µM; 697 B-cell NF-kB luciferase reporter, 16 h; actives 0.33% (n = 330,000); in the data active means inhibition above about 35%
# Jurkat NFkB inh – inhibitors of induced NF-kB luciferase reporter, primary screen, TCR NF-kB activation inhibitor project, cell-based, luminescence, uHTS | inhibition, % at 4 µM | AID 435003, 2010 | actives 0.53% (n = 330,000) | Jurkat, PMA/ionomycin-induced NF-kB luciferase reporter; in the data active means inhibition above about 50%
# Gli antag conf – Gli-SUFU pathway antagonists, confirmation, single concentration, luciferase luminescence, Sufu-KO-LIGHT cells. shares compounds with Gli-Sufu block. Gli luciferase reporter. inhibition, % at 5 µM. actives 40% (n = 2,500);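 active means mean inhibition at 5 µM reaching about 45%, limit read from the data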
# SufuKO cytotox – cytotoxicity in Sufu-KO-LIGHT cells, confirmation, cytotoxicity control for Gli-SUFU antagonist project, cell-based, ATP luminescence, single concentration | cytotoxicity, % at 5 µM | AID 651994, 2013 | shares compounds with Gli-Sufu block | actives 32% (n = 2,500);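 active means mean cytotoxicity at 5 µM above about 25%, limit read from the data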;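 further: cells exposed to compound overnight for roughly 16 to 18 hours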
# Wnt3a cs – Wnt3a reporter signal inhibition, confirmation, counter-screen for Gli-SUFU antagonist project, Wnt-LIGHT cells, luminescence, single concentration; shares compounds with Gli-Sufu block; Wnt3a-driven luciferase reporter; inhibition, % at 6.25 µM; actives 20% (n = 2,500); AID 651995, 2013;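 active means mean inhibition above about 25%, limit read from the data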
# Numbers stand for hits; – = inactive; · = no result shown.
SMILES,Beta cell apopt,Gli-Sufu block,Mdm2-MdmX inh,697 NFkB inh,Jurkat NFkB inh,Gli antag conf,SufuKO cytotox,Wnt3a cs
COc1ccc(C(=O)NC2CC3CCCC(C2)N3Cc2ccccc2)cc1OC (centres undefined),–,57,–,–,–,–,–,–
Cc1c(Cl)cccc1NC(=O)NN1CCN(C)CC1,–,95,–,–,–,–,–,–
Cc1nc2ccccc2c(=O)n1NC(=O)CCC(=O)O,–,–,–,–,–,·,·,·
O=C(Nc1ccc(O)c2c(=O)cc(-c3cccc(Cl)c3)oc12)c1ccc(F)cc1,–,–,–,–,–,·,·,·
C=CCSc1nnc(NC(=O)c2cccc(S(=O)(=O)N(C)c3ccccc3)c2)s1,–,74,–,–,–,–,–,–
Cc1nnc(NC(=O)CCS(=O)(=O)c2ccccc2)s1,–,–,–,–,–,·,·,·
COc1ccc(S(=O)(=O)N2CCOCC2)cc1C(=O)N1CCCC1,–,60.9,–,–,–,–,–,–
CN(C1CCCCC1)S(=O)(=O)c1ccc(NC(=S)NC(=O)c2cccs2)cc1,–,63,–,–,–,–,–,–
CCOc1ccc(NC(=O)CC2S/C(=N/N=C3CCCCCC3)NC2=O)cc1 (centres undefined),–,–,–,–,–,·,·,·
NS(=O)(=O)c1ccc(CCNC(=O)c2cc3ccccc3s2)cc1,–,–,–,–,–,·,·,·
COc1cc(OC)cc(-c2cc3nc(C)c(CCC(=O)NC(C)CCc4ccco4)c(C)n3n2)c1 (centres undefined),–,–,–,–,–,·,·,·
CCc1ccc2c(c1)C(=O)c1ccccc1C2=O,–,–,–,–,–,·,·,·
O=C(Nc1ccc(OC(F)F)c(Cl)c1)Nc1ccc2c(c1)OCO2,–,–,–,–,–,·,·,·
CCOc1cccc(/C=N/NC(=O)c2cccnc2)c1O,–,58.6,–,–,–,–,–,33.0
COc1ccccc1NS(=O)(=O)c1cccc(C(=O)NC2CCN(Cc3ccccc3)CC2)c1,–,–,–,–,–,57,27,–
O=C(CC(Cc1ccccc1)C(=O)O)Nc1cccc(C(F)(F)F)c1 (centres undefined),–,–,–,–,–,–,–,–
CC[C@H](C)[C@@H](C(=O)NCCCCCCCCCCC(=O)N1CCN(C(=O)OC(C)(C)C)CC1)n1cc(CCCCCNC(=O)OC(C)(C)C)nn1,101,57,–,–,–,68,–,37
C/C(=N\NC(=O)c1nnn(-c2nonc2N)c1C(C)C)c1ccc2ccccc2c1,–,60,–,–,–,–,28,–
CC(C)(CO)NCC(O)Cn1cc(C=O)c2ccccc21 (centres undefined),–,–,–,–,–,–,–,–
COc1ccc(C(CNC(=O)c2cc3c(s2)CCC(C)C3)N2CCCC2)cc1 (centres undefined),–,–,–,–,–,·,·,·
O=C(CSc1nc(=O)n2cc(Cl)ccc2n1)Nc1cccc2ccccc12,·,90.8,–,–,–,–,–,–
Cc1nn(C(C)(C)C)c(OC(=O)C2CCCC2)c1S(=O)(=O)c1ccccc1,·,–,·,·,·,·,·,·
CCOc1ccccc1NC(=S)NC(=O)CCCOc1ccc(Cl)cc1Cl,–,64.8,–,–,–,–,–,–
CC(=O)c1cn(CCOc2ccccc2C)c2ccccc12,·,65,–,–,–,56,–,30
O=C(COc1ccc(Br)cc1)NCCCNC(=O)c1cccnc1,–,59,–,–,–,–,–,–
SMILES,Beta cell apopt,Gli-Sufu block,Mdm2-MdmX inh,697 NFkB inh,Jurkat NFkB inh,Gli antag conf,SufuKO cytotox,Wnt3a cs
COc1ccc(N2CCN(CCCNC(=O)Cn3c(=O)c4cccn4c4ccccc43)CC2)cc1,–,–,–,–,–,·,·,·
Fc1ccc(-c2nnc(SCc3cccnc3)o2)cc1,·,–,–,–,–,·,·,·
C[C@@H]1CC=C[C@@H]2[C@H]1C(=O)N(Cc1ccccc1)[C@H]2c1ccccc1Br,·,–,–,–,·,·,·,·
Nc1ccc(N=Nc2ccccc2)c(N)n1,·,–,–,–,–,·,·,·
COc1ccc(N(CC(=O)NCc2ccco2)C(=O)CCC(=O)Nc2ccccn2)cc1,·,–,–,–,–,·,·,·
O=S(=O)(c1ccc(SCc2ccc(Br)cc2)nc1)N1CCCCC1,·,–,–,–,–,·,·,·
CN1CCN(C(c2cccc(C(F)(F)F)c2)c2nnnn2C(C)(C)C)CC1 (centres undefined),–,–,–,–,–,·,·,·
O=Cc1cccc(OCc2cccc3ccccc23)c1,–,–,–,–,–,·,·,·
CC(=O)N1CCCc2cc(S(=O)(=O)N3CCCC(C(=O)NCc4ccccc4)C3)ccc21 (centres undefined),–,–,–,–,–,–,–,–
CCC(=O)Nc1cc2c(cc1Cl)-c1ccccc1C2,·,–,·,·,·,·,·,·
Cc1cc(C)n2nc(SCC(=O)c3cc(C)n(-c4cc(C)on4)c3C)nc2n1,–,–,–,–,–,52,30,34
Cc1oc(-c2ccccc2)nc1C(=O)N1CCN(c2ccc(F)cc2)CC1,–,–,–,–,–,·,·,·
Cc1ccnc2nc(C(=O)OCC(=O)NC(=O)NCc3ccco3)nn12,–,–,–,–,–,·,·,·
CCN(CC)S(=O)(=O)c1ccc(S(=O)(=O)N2CCCC(C(=O)NC3CC3)C2)cc1 (centres undefined),–,59.7,–,–,–,45.9,–,–
COc1ccc(-n2nc(C(=O)NCC(=O)NCCCN3CC(C)CC(C)C3)c3ccccc3c2=O)cc1OC (centres undefined),–,–,–,–,–,·,·,·
COC(=O)c1ccc(OCc2cc(=O)n3ccsc3n2)cc1,–,80,–,–,–,–,–,–
